Laboratory results published in PubChem BioAssay (EPA / NIEHS).
Results filed as inconclusive are left out. Active and inactive are the calls of the source. Rule for the calls, unless noted: active = hit-call score of the fitted dose curve at least 0.9, where 1 is the maximum; inactive = score below 0.9.

Tests used:
[1] = read-out: Collagen I, COL1A1 (gene 1277); test: BSK_MyoF_CollagenI: BioMAP Diversity Plus: MyoF Assay for Collagen I Biomarker Activity (AID 2284238); details: primary human lung fibroblasts
Method in brief: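 Multiplexed primary human lung fibroblast system; Collagen I measured by ELISA at 24 h post-dose. Increases are referenced to DMSO.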

[2] = read-out: Collagen III, COL3A1 (gene 1281); test: BSK_MyoF_CollagenIII: BioMAP Diversity Plus: MyoF Assay for Collagen III Biomarker Activity (AID 2284239); details: primary human lung fibroblasts
Method in brief: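 Compounds are added to primary human lung fibroblasts and left for 24 hours. Collagen III is then quantified by ELISA. Analysis takes DMSO as baseline and fits increases in signal.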

[3] = read-out: Interleukin 17F (IL17F), IL17F (gene 112744); test: BSK_BT_xIL17F: BioMAP Diversity Plus: BT Assay for Interleukin 17F (IL17F) Biomarker Activity (AID 2284243); details: primary human B cells with PBMC
Method in brief: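 Measures secreted IL-17F from a human B cell plus PBMC co-culture at 24 h post-dose by Luminex xMAP, with DMSO defining baseline activity.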

[4] = read-out: Actin alpha 1 (ACTA1), ACTA1 (gene 58); test: BSK_MyoF_ACTA1: BioMAP Diversity Plus: MyoF Assay for Actin alpha 1 (ACTA1) Biomarker Activity (AID 2284244); details: primary human lung fibroblasts
Method in brief: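 Lung fibroblasts, human primary, 24 h compound exposure → a-SMA ELISA. Positive-direction fit vs DMSO control.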

[5] = read-out: Interleukin 2 (IL2), IL2 (gene 3558); test: BSK_BT_xIL2: BioMAP Diversity Plus: BT Assay for Interleukin 2 (IL2) Biomarker Activity (AID 2284245); details: primary human B cells with PBMC
Method in brief: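 B cell + PBMC co-culture (human primary), compound added, 24 h incubation; secreted IL-2 measured multiplexed on Luminex xMAP; gain-of-signal fit vs DMSO.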

[6] = read-out: Basic fibroblast growth factor (bFGF), FGF2 (gene 2247); test: BSK_MyoF_bFGF: BioMAP Diversity Plus: MyoF Assay for Basic fibroblast growth factor (bFGF) Biomarker Activity (AID 2284246); details: primary human lung fibroblasts
Method in brief: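 ELISA-measured bFGF level serves as the read-out, taken 24 h after chemical dosing of human lung fibroblasts. Values represent signal gain over the DMSO negative control.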

[7] = read-out: Collagen IV, COL4A1 (gene 1282); test: BSK_MyoF_CollagenIV: BioMAP Diversity Plus: MyoF Assay for Collagen IV Biomarker Activity (AID 2284247); details: primary human lung fibroblasts
Method in brief: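 Steps: dose human lung fibroblasts; culture 24 h; quantify Collagen IV by ELISA; fit increase versus DMSO control. Parallel SRB total-protein staining (0.1% SRB after 10% TCA fixation, 560 nm) tracks overt cytotoxicity.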

[8] = CCTE_Mundy_HCI_hNP1_Casp3_7: CCTE's Caspase-Glo 3/7 Assay in human neuroprogenitor cells for Apoptosis, Mundy Lab (AID 2284240)
Method in brief: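 Apoptosis is scored by activated caspase-3/7 luminescence in WA09-derived neural progenitor cells, measured 26.5 h after chemical dosing. Values represent gain of signal relative to DMSO vehicle.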

[9] = CCTE_Mundy_HCI_hNP1_CellTiter: CCTE's Cell Titer-Glo 2 Assay in human neuroprogenitor cells for Viability, Mundy Lab (AID 2284241; active = hit-call score of the fitted dose curve at least 0.9, where 1 is the maximum)
Method in brief: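 Human neural progenitor cells (hNP1, WA09-derived) were plated on poly-L-ornithine/laminin and grown 40 to 44 hours at 37 °C, 5% CO2 before chemical addition. Twenty-four hours later, ATP was measured by CellTiter-Glo luminescence; loss of signal versus DMSO indicates reduced viability.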

[10] = CCTE_Mundy_HCI_Cortical_Synap_Neur_Matur_NeuronCount: CCTE's Synaptogenesis and Neurite Maturation Assay in rat cortical cells for Neuron Count, Mundy Lab (AID 2284242; active = hit-call score of the fitted dose curve at least 0.9, where 1 is the maximum;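 for AC50: hits reduce neuron count versus DMSO baseline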)
Method in brief: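 Neuron number was scored by automated high-content imaging of Hoechst- and MAP2-labelled rat primary cortical cells. Glial growth was arrested with AraC at DIV 5, compounds were applied from DIV 7, and cultures ended at DIV 12.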

Measured: AC50

O=C(O)CCC(F)(F)C(F)(F)C(F)(F)C(F)(F)C(F)(F)C(F)(F)F
inactive: [1] | [2] | [3] | [4] | [5] | [6] | [7]

CC1=NN(c2ccccc2)C(=O)C1
active: [2] 3.97 µM
inactive: [1] | [3] | [4] | [5] | [6] | [7]

O=C1NS(=O)(=O)c2ccccc21
inactive: [8] | [9] | [10]

CCOC(=O)CN[C@@H](C(=O)N1CC[C@H]1C(=O)NCc1ccc(/C(N)=N/O)cc1)C1CCCCC1
inactive: [1] | [2] | [3] | [4] | [5] | [6] | [7]

NC(=NCCCCCCN=C(N)/N=C(\N)Nc1ccc(Cl)cc1)/N=C(\N)Nc1ccc(Cl)cc1
active: [1] 1.21 µM | [2] 2.24 µM | [3] 5.34 µM | [4] 4.86 µM | [5] 8.05 µM | [6] 9.23 µM | [7] 8.69 µM

COc1cc(OC)nc(NC(=O)NS(=O)(=O)Nc2ccccc2C(=O)N(C)C)n1
inactive: [1] | [2] | [3] | [4] | [5] | [6] | [7]

O=S(=O)(O)C(F)(F)C(F)(F)C(F)(F)C(F)(F)C(F)(F)C(F)(F)C(F)(F)C(F)(F)C(F)(F)C(F)(F)F
inactive: [1] | [2] | [3] | [4] | [5] | [6] | [7]

O=C1OC2(c3ccccc31)c1cc(I)c(O)c(I)c1Oc1c2cc(I)c(O)c1I
inactive: [3] | [4] | [5]
active: [1] 5.89 µM | [6] 9.75 µM | [7] 3.8 µM

Nc1ccn([C@@H]2O[C@H](CO)[C@@H](O)C2O)c(=O)n1 (stereo not given in full)
active: [8] 0.207 µM | [10] 10.8 µM

CC(=O)Nc1ccc(O)cc1
inactive: [8]

O=C(NO)c1ccccc1
inactive: [1] | [2] | [4] | [6] | [7]
active: [3] 19.2 µM | [5] 19.2 µM

O=C(O)CCC(F)(F)C(F)(F)C(F)(F)C(F)(F)C(F)(F)F
inactive: [1] | [2] | [3] | [4] | [5] | [6] | [7]

CCCCCCCCCCCCCCCCCC[N+](C)(C)Cc1ccccc1
inactive: [7]
active: [1] 1.02 µM | [2] 2.09 µM | [3] 2.42 µM | [4] 2.7 µM | [5] 1.97 µM | [6] 3.06 µM
